Compound activity as filed in PubChem.
Fam108B counter – blocks mouse Fam108B hydrolase in RBBP9 counter-screen; 300,000 compounds, 0.33% hits; inhibition, % at 9.51 µM; recombinant Fam108B, FP-Rh probe fluorescence polarization;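 active means inhibition above the screen mean inhibition plus 3 SD, computed separately per campaign, cut at about 18% in these data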;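 further: inhibitors lower polarization as less probe binds the enzyme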
PAFAH2 inh – PAFAH2 (human) inhibition. AID 492956. inhibition, % at 3.39 µM. Q99487. 340,000 compounds, 0.99% hits. recombinant PAFAH2, FP-rhodamine activity probe, fluorescence polarization;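 active means inhibition above the mean over all tested compounds plus 3 SD, cut at about 30% in these data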;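 further: inhibitors block probe labeling of enzyme so polarization drops; 0% = enzyme with DMSO and 100% = wells lacking PAFAH2 protein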
pPAFAH inh – inhibitors of human plasma PAF acetylhydrolase (pPAFAH). Q13093. recombinant pPAFAH, FP-rhodamine probe fluorescence polarization. inhibition, % at 3.39 µM. 330,000 compounds, 1.5% hits. AID 463082;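 active means inhibition above the mean inhibition across the screen plus 3 SD, cut at about 25% in these data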;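 further: inhibitors block binding of the rhodamine activity-based probe so polarization drops; 0% = enzyme with DMSO and 100% = wells lacking pPAFAH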
PME-1 inh – blocks human protein phosphatase methylesterase 1. inhibition, % at 5.9 µM. 320,000 compounds, 0.53% hits. recombinant PME-1, FP-Rh probe fluorescence polarization. Q9Y570;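 active means inhibition above the campaign mean of all compounds plus 3 SD, cut at about 26% in these data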;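 further: competitive labeling of PME-1 active site by serine hydrolase directed probe; 0% = PME-1 with DMSO and 100% = wells lacking PME-1 enzyme; inhibitors block probe labeling so polarization falls and inhibition rises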
Target sequence (Q9Y570 whole entry, looked up): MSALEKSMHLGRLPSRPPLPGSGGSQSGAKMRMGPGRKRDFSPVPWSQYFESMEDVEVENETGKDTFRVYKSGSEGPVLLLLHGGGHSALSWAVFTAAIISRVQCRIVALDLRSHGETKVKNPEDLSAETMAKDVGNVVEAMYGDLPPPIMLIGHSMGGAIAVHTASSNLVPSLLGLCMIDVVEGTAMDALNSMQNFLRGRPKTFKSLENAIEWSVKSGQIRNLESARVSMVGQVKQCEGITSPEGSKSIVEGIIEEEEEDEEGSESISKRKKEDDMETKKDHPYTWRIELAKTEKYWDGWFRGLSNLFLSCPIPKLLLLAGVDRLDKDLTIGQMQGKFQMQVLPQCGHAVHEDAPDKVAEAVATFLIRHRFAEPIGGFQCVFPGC
PAFAH1B2 inh – PAFAH1B2 (human) inhibition; P68402; recombinant PAFAH1B2, FP-rhodamine activity probe, fluorescence polarization; inhibition, % at 3.39 µM; 340,000 compounds, 1.2% hits; AID 492953;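 active means inhibition above the mean of all tested compounds plus 3 SD, cut at about 24% in these data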;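 further: 0% = enzyme with DMSO and 100% = wells lacking PAFAH1B2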
PAFAH1B3 FP inh – blocks human PAF acetylhydrolase 1B catalytic subunit 3; inhibition, % at 3.39 µM; 340,000 compounds, 0.28% hits; recombinant PAFAH1B3, FP-rhodamine probe, fluorescence polarization; AID 492972;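 active means inhibition above the screen-wide average of all tested compounds plus 3 SD, cut at about 25% in these data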;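 further: 0% = enzyme with DMSO only and 100% = wells lacking PAFAH1B3 protein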
Target sequence (Q15102 whole entry, looked up): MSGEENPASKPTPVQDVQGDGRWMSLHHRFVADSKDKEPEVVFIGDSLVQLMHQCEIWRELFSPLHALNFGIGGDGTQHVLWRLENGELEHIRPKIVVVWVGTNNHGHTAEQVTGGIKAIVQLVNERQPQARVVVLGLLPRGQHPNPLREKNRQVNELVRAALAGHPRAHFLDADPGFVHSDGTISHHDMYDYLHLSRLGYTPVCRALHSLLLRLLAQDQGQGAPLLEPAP
PAFAH2 confirm – PAFAH2 (human) inhibition, confirmed; 2,300 compounds, 65% hits; inhibition, % at 3.39 µM; shares compounds with PAFAH2 inh; recombinant PAFAH2, FP-rhodamine activity probe, fluorescence polarization;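 active means mean inhibition over three repeats above a set limit taken from the earlier primary screen, cut at about 30% in these data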;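 further: inhibitor blocks binding of rhodamine activity probe so polarization falls; 0% = enzyme with DMSO and 100% = wells lacking PAFAH2 protein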
* hit, by the source's call; / = not tested or not shown. A selection: hits, their analogues and other compounds. The true share with any hit is near 2.9%.

SMILES	Fam108B counter	PAFAH2 inh	pPAFAH inh	PME-1 inh	PAFAH1B2 inh	PAFAH1B3 FP inh	PAFAH2 confirm
COc1ccc(/C=C/C(=O)OCC(=O)NC2CCCC2)cc1OC	/	83*	10	/	2	16	78*
CC(=O)c1c(C)[nH]c(C(=O)OCC(=O)N2CCc3ccccc32)c1C	-6	44*	-2	-2	-2	-7	27
CCCC1(C(=O)OCC)NC(c2ccc(O)cc2)C2C(=O)N(c3cccc(C(C)=O)c3)C(=O)C21 (stereo not given)	0	4	3	-5	-1	2	/
O=C(COC(=O)c1ccccc1)Nc1cccc(S(=O)(=O)N2CCCCC2)c1	/	40*	/	/	2	4	23
Cc1ccc(C(=O)Oc2ccc(Br)cc2C(=S)N2CCOCC2)cc1	-2	32*	10	3	4	4	33*
CN(Cc1ccccc1)S(=O)(=O)c1ccccc1[N+](=O)[O-]	3	-4	3	-3	5	4	/
COc1ccc(CN2C(=O)c3cccnc3C2=O)cc1S(=O)(=O)N1CCOc2ccc(Cl)cc21	0	30*	0	7	-1	9	18
COC(=O)c1ccc(C(=O)OC)c(NC(=O)CSc2n[nH]c(N)n2)c1	/	-1	3	/	-1	0	/
CC1Cc2ccccc2N1C(=O)COC(=O)/C=C/c1cccc(F)c1 (stereo not given)	/	10	2	-3	1	1	/
CC(NC(=O)COC(=O)/C=C/c1ccco1)c1ccccc1 (stereo not given)	-1	49*	1	0	6	1	38*
C/C(CCC12CC3CC(CC(C3)C1)C2)=N\NC(N)=S	-1	4	-2	2	24	9	/
COc1ccc(C(=O)OCC(=O)NC(=O)Nc2ccccc2F)c(OC)c1	/	5	-2	/	-2	-3	/
COc1ccc(S(=O)(=O)N2CCOCC2)cc1NC(=O)Cc1c(Cl)cccc1Cl	-4	49*	-2	4	-1	-3	45*
COc1ccc(C(=O)OCC(=O)NC(C)CCc2ccccc2)cc1OC (stereo not given)	-2	74*	11	5	6	-2	71*
CC(CCc1ccccc1)NC(=O)COC(=O)c1ccccc1Br (stereo not given)	0	27	2	-3	10	9	/
CCc1ccc(N2CC(C(=O)Nc3nnc(CC)s3)CC2=O)cc1 (stereo not given)	3	-2	5	1	2	0	/
COc1cccc(C(=O)COC(=O)c2ccc(NC(C)=O)cc2)c1	-1	37*	-3	-3	4	8	32*
O=C(COC(=O)c1ccccc1)NCCC1=CCCCC1	4	35*	9	4	2	0	31*
CCOC(=O)C1CCN(c2c(Nc3ccc4c(c3)OCCO4)c(=O)c2=O)CC1	-3	4	0	23	-2	6	/
Nc1c(C(=O)Nc2ccc(Cl)c(C(=O)O)c2)sc2nc3c(cc12)CCCC3	-2	6	22	9	7	16	/
CC1CN(C(=O)c2cc3cc(F)ccc3[nH]2)CC(C)O1 (stereo not given)	/	-3	/	/	2	-1	/
CCCc1ccc(OCC(=O)Nc2cc(S(=O)(=O)CC)ccc2O)cc1	-3	33*	22	-7	13	7	26
CCc1ccc(S(=O)(=O)ON2C(=O)c3ccccc3C2=O)cc1	/	14	/	/	8	18	/
CCC(C)(C)NC(=O)CN(C(=O)C(=O)Nc1ccc2c(c1)OCCO2)N1CCOCC1	-1	-2	2	-6	4	1	/
COc1cccc(S(=O)(=O)Nc2ccc3c(c2)OCCO3)c1	/	0	/	/	1	13	/
SMILES	Fam108B counter	PAFAH2 inh	pPAFAH inh	PME-1 inh	PAFAH1B2 inh	PAFAH1B3 FP inh	PAFAH2 confirm
CCCOc1ccc(CCC(=O)N/N=C/c2ccncc2)cc1	0	5	-4	0	6	11	/
CCC(C)n1c(SCC(=O)NC2CCCC2)nc2ccccc2c1=O (stereo not given)	0	2	2	3	4	7	/
O=c1ncn(-c2ccc(F)cc2)c2ncccc12	5	0	0	3	7	6	/
Cc1ccccc1Nc1nc(-c2sc(NC(=O)c3ccc([N+](=O)[O-])cc3)nc2C)cs1	14	/	10	5	/	/	/
O=C(COC(=O)C1C2CC3OC(=O)C1C3C2)Nc1ccc(Cl)cc1 (stereo not given)	-3	84*	8	-2	0	2	74*
O=C(CSc1nncn1-c1ccccc1)Nc1ccccc1F	0	3	-5	0	8	0	/
CCN(c1ccccc1)S(=O)(=O)c1ccc(Cl)c(NC(=O)COC(=O)C2CC2C)c1 (stereo not given)	4	79*	21	13	-2	7	76*
COc1ccc(S(=O)(=O)CCC(=O)N2CCN(c3cccc(Cl)c3)CC2)cc1	0	5	3	2	9	-2	/
O=C1/C(=C/c2ccccn2)SC(=S)N1Nc1ncc(C(F)(F)F)cc1Cl	/	37*	/	/	19	11	18
CCC(=O)Nc1cc(C(=O)OCC(=O)c2ccccc2Cl)ccc1C	-3	42*	-2	-6	10	5	32*
CCc1ccccc1SCc1noc(C(=O)NCC2CCCO2)c1C(=O)O (stereo not given)	4	40*	1	-2	16	6	26
O=C(COC(=O)c1ccc(O)cc1)NCC1COc2ccccc2O1 (stereo not given)	/	32*	3	4	-3	4	27
CCN(CC)c1ccc(S(=O)(=O)N2CCOCC2)cc1NC(=O)COC(=O)/C=C/c1ccccc1	/	57*	/	/	5	1	42*
COc1ccc(C(=O)OCC(=O)Nc2cc(C)c(C)cc2[N+](=O)[O-])cc1	-4	39*	4	-3	-1	-2	32*
O=C(OCCC12CC3CC(CC(C3)C1)C2)c1ccc(NCc2cc(O)ccc2O)cc1	/	75*	/	/	5	5	66*
OCCC1CN(C2CSCCSC2)CCN1Cc1ccccc1 (stereo not given)	-5	2	3	-2	3	1	/
CC(=O)Nc1ccc(C(=O)OCC(=O)NCc2cccs2)cc1	/	72*	1	8	-6	1	38*
CC(C)c1ccc(NC(=O)COC(=O)CC2CCCC2)cc1	/	54*	18	/	4	8	27
N#CC1(NC(=O)CSc2nc3ncc(Cl)cc3[nH]2)CCCCC1	-1	8	3	-9	8	-1	/
Cc1ccc(C(=O)OCC(=O)NCc2ccco2)cc1	-5	45*	3	3	1	2	37*
CN(C(=O)COC(=O)c1ccc(NS(=O)(=O)c2cccs2)cc1)C1CCCCC1	0	70*	22	-4	0	12	72*
